Inconclusive results are not listed. Activity calls are given as the source filed them. The calls were made as follows, unless noted: active = hit-call score of the fitted dose curve at least 0.9, where 1 is the maximum; inactive = score below 0.9.
Assays:
[1] = target: Retinoic acid receptor RXR-alpha (Homo sapiens) (UniProt P19793); assay: ATG_RXRa_TRANS: Attagene TRANS-FACTORIAL HepG2 Assay for human Retinoid X Receptor alpha (RXRa) (AID 2283012; active = hit-call score of the fitted dose curve at least 0.9, where 1 is the maximum)
Method in brief: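 HepG2 cells transiently transfected with GAL4-UAS reporter units and chimeric RXRa-Gal4 protein, treated 24 h. Reporter mRNA measured by RT-PCR, fluorescent labelling, HpaI digestion and capillary electrophoresis. Induction fitted against DMSO.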

[2] = target: human Retinoid X Receptor beta (RXRb), RXRB (gene 6257) (UniProt P28702); assay: ATG_RXRb_TRANS: Attagene TRANS-FACTORIAL HepG2 Assay for human Retinoid X Receptor beta (RXRb) (AID 2283013; active = hit-call score of the fitted dose curve at least 0.9, where 1 is the maximum)
Method in brief: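 HepG2 cells were transiently transfected with multiplexed GAL4-UAS reporters and a chimeric RXRb-Gal4 construct, then exposed for 24 h. Reporter mRNA was quantified by RT-PCR, FAM labeling, HpaI digestion and capillary electrophoresis; gain of signal was scored against DMSO.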

[3] = target: human Thyroid Receptor alpha (THRa1), THRA (gene 7067) (UniProt P10827); assay: ATG_THRa1_TRANS: Attagene TRANS-FACTORIAL HepG2 Assay for human Thyroid Receptor alpha (THRa1) (AID 2283014; active = hit-call score of the fitted dose curve at least 0.9, where 1 is the maximum)
Method in brief: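 HepG2 cells transiently transfected with chimeric NR-Gal4 and GAL4-UAS reporter units, dosed 24 h. Reporter mRNA quantified by RT-PCR, fluorescent labeling, HpaI digestion and capillary electrophoresis; gain-of-signal fit versus DMSO.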

[4] = read-out: E-selectin (Homo sapiens) (UniProt P16581); assay: BSK_3C_Eselectin: BioMAP Diversity Plus: 3C Assay for Eselectin Biomarker Activity (AID 2283015); conditions: primary human endothelial cells (HUVEC); actives raise or lower the signal
Method in brief: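 Primary human umbilical vein endothelial cells (3C system), read 24 h after compound addition; E-selectin measured by ELISA. Bidirectional curve fitting against DMSO baseline; cytotoxicity by parallel SRB total-protein staining.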

[5] = read-out: Interleukin-1 alpha (IL1a), IL1A (gene 3552); assay: BSK_BE3C_IL1a: BioMAP Diversity Plus: BE3C Assay for Interleukin-1 alpha (IL1a) Biomarker Activity (AID 2283016); conditions: primary human bronchial epithelial cells; actives raise or lower the signal
Method in brief: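 Human primary bronchial epithelial cells, 24 h chemical exposure; IL-1a quantified by ELISA, fitted bidirectionally against DMSO. Cytotoxicity assessed in parallel by SRB total-protein staining at the time of measurement.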

[6] = read-out: Monocyte Chemoattractant Protein-1 (MCP1), CCL2 (gene 6347); assay: BSK_3C_MCP1: BioMAP Diversity Plus: 3C Assay for Monocyte Chemoattractant Protein-1 (MCP1) Biomarker Activity (AID 2283017); conditions: primary human endothelial cells (HUVEC); actives raise or lower the signal
Method in brief: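 Human umbilical vein endothelial cells (3C system) exposed to chemicals for 24 h; MCP-1 quantified by ELISA against the DMSO baseline with bidirectional fitting, and parallel SRB staining used to assess cytotoxicity.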

[7] = read-out: Monocyte Chemoattractant Protein-1 (MCP1), CCL2 (gene 6347); assay: BSK_4H_MCP1: BioMAP Diversity Plus: 4H Assay for Monocyte Chemoattractant Protein-1 (MCP1) Biomarker Activity (AID 2283018); conditions: primary human endothelial cells (HUVEC); actives raise or lower the signal
Method in brief: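 Human umbilical vein endothelial cells (4H system) exposed to chemicals for 24 h in 96-well format. MCP-1 measured by ELISA; bidirectional fitting against DMSO, with SRB total-protein staining in parallel cultures for cytotoxicity.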

[8] = read-out: Human Leukocyte Antigen - DR isotype (HLADR), HLA-DRA (gene 3122); assay: BSK_3C_HLADR: BioMAP Diversity Plus: 3C Assay for Human Leukocyte Antigen - DR isotype (HLADR) Biomarker Activity (AID 2283019); conditions: primary human endothelial cells (HUVEC); actives raise or lower the signal
Method in brief: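 HUVEC monoculture, HLA-DR measured by ELISA 24 h after chemical dosing. Fitted bidirectionally against DMSO baseline; parallel SRB staining assessed cytotoxicity, with 3C proliferation read by SRB at 48 h.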

[9] = read-out: Interleukin-8 (IL8), CXCL8 (gene 3576); assay: BSK_3C_IL8: BioMAP Diversity Plus: 3C Assay for Interleukin-8 (IL8) Biomarker Activity (AID 2283020); conditions: primary human endothelial cells (HUVEC); actives raise or lower the signal
Method in brief: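 Primary human umbilical vein endothelial cells were dosed for 24 h. IL-8 was quantified by ELISA and fitted bidirectionally against DMSO. Cytotoxicity was assessed in parallel cultures by SRB staining at 560 nm.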

[10] = target: human RAR-related Orphan Receptor gamma (RORg), RORC (gene 6097) (UniProt P51449); assay: ATG_RORg_TRANS: Attagene TRANS-FACTORIAL HepG2 Assay for human RAR-related Orphan Receptor gamma (RORg) (AID 2283011; active = hit-call score of the fitted dose curve at least 0.9, where 1 is the maximum)
Method in brief: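 HepG2 cells transiently transfected with GAL4-UAS reporter units and chimeric RORg-Gal4 construct; after 24 h chemical exposure, reporter mRNA measured by RT-PCR with fluorescent capillary electrophoresis, gain of signal fitted against DMSO.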

Measured: AC50

Sequence of human Thyroid Receptor alpha (THRa1), THRA (gene 7067) (P10827 whole entry, looked up, the tested form may be a part): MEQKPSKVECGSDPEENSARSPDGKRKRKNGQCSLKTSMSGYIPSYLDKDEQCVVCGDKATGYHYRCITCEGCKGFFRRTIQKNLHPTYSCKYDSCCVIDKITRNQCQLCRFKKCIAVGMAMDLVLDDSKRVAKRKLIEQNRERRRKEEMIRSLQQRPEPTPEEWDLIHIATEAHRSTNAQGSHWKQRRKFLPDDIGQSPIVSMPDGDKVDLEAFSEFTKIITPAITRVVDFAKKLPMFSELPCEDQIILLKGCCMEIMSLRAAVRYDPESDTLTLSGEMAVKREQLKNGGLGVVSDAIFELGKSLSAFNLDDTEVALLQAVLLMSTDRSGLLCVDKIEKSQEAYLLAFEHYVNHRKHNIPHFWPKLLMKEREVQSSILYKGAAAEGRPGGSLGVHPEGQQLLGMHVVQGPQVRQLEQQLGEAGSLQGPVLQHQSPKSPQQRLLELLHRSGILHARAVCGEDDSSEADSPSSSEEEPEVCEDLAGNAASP
Sequence of human Retinoid X Receptor beta (RXRb), RXRB (gene 6257) (P28702 whole entry, looked up, the tested form may be a part): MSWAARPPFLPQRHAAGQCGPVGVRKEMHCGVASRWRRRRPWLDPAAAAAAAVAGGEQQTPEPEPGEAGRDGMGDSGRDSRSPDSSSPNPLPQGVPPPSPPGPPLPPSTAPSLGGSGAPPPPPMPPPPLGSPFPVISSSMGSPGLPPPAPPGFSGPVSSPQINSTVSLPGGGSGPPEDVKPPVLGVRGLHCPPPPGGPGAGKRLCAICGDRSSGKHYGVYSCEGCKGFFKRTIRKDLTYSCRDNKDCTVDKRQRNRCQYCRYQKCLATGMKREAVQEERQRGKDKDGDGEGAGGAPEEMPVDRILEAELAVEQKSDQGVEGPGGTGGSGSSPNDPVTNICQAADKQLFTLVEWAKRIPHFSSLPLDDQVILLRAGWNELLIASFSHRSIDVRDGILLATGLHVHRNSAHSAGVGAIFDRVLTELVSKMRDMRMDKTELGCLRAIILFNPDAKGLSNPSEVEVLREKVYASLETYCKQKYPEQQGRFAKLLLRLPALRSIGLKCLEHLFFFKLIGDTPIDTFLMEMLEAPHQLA
Sequence of E-selectin (Homo sapiens) (P16581 whole entry, looked up): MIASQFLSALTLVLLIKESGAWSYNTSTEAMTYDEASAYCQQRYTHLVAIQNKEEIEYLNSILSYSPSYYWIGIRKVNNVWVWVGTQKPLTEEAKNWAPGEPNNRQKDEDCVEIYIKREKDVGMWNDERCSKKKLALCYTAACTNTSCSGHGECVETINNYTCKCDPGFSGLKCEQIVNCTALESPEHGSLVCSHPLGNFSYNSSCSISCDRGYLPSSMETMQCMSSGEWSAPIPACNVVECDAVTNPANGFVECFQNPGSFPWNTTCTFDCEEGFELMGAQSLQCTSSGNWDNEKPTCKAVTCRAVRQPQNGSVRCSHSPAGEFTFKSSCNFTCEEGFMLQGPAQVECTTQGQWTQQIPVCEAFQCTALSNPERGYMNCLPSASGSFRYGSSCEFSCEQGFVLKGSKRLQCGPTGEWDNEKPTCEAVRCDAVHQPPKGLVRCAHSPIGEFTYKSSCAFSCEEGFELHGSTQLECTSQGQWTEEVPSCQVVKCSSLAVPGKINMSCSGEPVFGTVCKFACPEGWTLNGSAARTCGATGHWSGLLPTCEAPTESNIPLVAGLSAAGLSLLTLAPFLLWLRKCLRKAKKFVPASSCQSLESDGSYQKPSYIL
Sequence of Retinoic acid receptor RXR-alpha (Homo sapiens) (P19793 whole entry, looked up, the tested form may be a part): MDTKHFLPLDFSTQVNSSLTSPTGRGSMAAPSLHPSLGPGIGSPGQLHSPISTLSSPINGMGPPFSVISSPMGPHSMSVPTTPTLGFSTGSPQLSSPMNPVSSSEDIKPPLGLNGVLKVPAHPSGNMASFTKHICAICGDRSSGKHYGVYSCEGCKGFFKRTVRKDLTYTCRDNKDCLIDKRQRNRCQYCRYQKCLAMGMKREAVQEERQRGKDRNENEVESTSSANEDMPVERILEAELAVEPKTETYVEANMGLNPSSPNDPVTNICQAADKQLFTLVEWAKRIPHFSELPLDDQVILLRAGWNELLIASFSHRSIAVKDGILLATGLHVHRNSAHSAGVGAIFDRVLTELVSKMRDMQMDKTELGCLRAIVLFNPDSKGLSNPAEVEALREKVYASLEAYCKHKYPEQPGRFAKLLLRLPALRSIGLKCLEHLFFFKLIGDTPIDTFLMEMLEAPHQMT
Sequence of human RAR-related Orphan Receptor gamma (RORg), RORC (gene 6097) (P51449 whole entry, looked up, the tested form may be a part): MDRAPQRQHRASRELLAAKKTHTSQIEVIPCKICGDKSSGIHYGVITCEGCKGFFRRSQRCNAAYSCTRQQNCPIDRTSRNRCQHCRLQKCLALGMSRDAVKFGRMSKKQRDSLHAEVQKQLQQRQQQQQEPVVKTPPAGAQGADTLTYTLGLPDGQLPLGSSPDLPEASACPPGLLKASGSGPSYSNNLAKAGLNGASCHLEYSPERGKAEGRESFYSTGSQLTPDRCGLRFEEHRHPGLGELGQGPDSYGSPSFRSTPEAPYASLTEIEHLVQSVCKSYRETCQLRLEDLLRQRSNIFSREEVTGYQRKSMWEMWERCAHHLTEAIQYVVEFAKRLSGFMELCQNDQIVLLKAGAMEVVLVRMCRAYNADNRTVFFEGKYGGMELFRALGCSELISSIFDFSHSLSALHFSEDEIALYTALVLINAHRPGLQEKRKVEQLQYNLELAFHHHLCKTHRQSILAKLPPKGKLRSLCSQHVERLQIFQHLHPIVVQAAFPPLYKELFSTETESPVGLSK

Nc1ccc(Cl)cc1N
active: [2] 27.8 µM | [4] 3.48 µM | [8] 5.99 µM
not listed: [10]
inactive: all other assays above

N#CC(Br)Br
not listed: [3] | [9] | [10]
inactive: all other assays above

COc1cc(C=O)cc2c1[C@H](COC(N)=O)[C@]1(OC(C)=O)ON2C[C@H]2[C@@H]1N2C(C)=O
inactive: [10]
active: [4] 10.8 µM | [5] 2.63 µM | [6] 6.85 µM | [7] 3.22 µM | [8] 15.9 µM | [9] 11.9 µM

O=C(Nc1ccccc1)c1ccccc1I
not listed: [10]
inactive: all other assays above

Nc1cc(Cl)cc(C(=O)O)c1Cl
not listed: [1] | [2] | [9]
inactive: all other assays above

CCN(CC)N=O
not listed: [1] | [2]
inactive: all other assays above

Cc1cccc(N)c1N
active: [2] 46.1 µM | [4] 30.3 µM | [8] 25.9 µM
not listed: [10]
inactive: all other assays above

c1ccc2c(c1)-c1cccc3cccc-2c13
active: [2] 31.2 µM
not listed: [9] | [10]
inactive: all other assays above

CCCCCCCCCCCCCN1CC(C)OC(C)C1 (stereo unspecified)
active: [1] 26.4 µM | [2] 26.6 µM
not listed: [10]
inactive: all other assays above

Cc1ccc(N=C=O)cc1N=C=O
not listed: [1] | [2] | [3]
inactive: all other assays above

ClCCOCCCl
not listed: [10]
inactive: all other assays above

c1ccc(C2CO2)cc1 (stereo unspecified)
not listed: [1] | [2] | [3]
inactive: all other assays above

CCC[CH2][Sn]([Cl])([CH2]CCC)[CH2]CCC
active: [1] 0.245 µM | [2] 0.0637 µM | [4] 0.148 µM | [5] 0.148 µM | [6] 0.148 µM | [7] 3.62 µM | [8] 0.148 µM
inactive: [3]

Cc1ccc([N+](=O)[O-])cc1
not listed: [9] | [10]
inactive: all other assays above

CNC(=O)Oc1cccc2c1OC(C)(C)C2
active: [2] 58.7 µM
not listed: [10]
inactive: all other assays above

CCOC(=O)[C@]1(c2ccccc2)Oc2ccccc2[C@@H]1N
inactive: [10] | [3] | [4] | [5] | [7]
active: [6] 13.4 µM | [8] 27.6 µM

c1ccc2c(c1)oc1ccccc12
not listed: [1] | [2] | [10]
inactive: all other assays above

Cc1ccc(N)c(N)c1
inactive: [1] | [5] | [6] | [7]
active: [4] 6.22 µM | [8] 7.53 µM | [9] 3.17 µM

CCCCCOC(=O)c1ccccc1C(=O)OCCCCC
active: [8] 20 µM
not listed: [1] | [3] | [10]
inactive: all other assays above

CCC(C)c1ccc(O)cc1 (stereo unspecified)
inactive: [4] | [5] | [6] | [7] | [8]
active: [2] 100 µM

CCC12COCN1COC2
inactive: [1] | [4] | [5] | [6] | [7] | [8]

Source: PubChem BioAssay (EPA / NIEHS)
